D1 antagonist – human D1 dopamine receptor antagonism | P21728 | HEK293 TREx D1 cells, calcium flux, dopamine EC80; active compounds read low | activity change, negative = inhibition, % at 10 µM | hit rate 3.2% among 360,000 | AID 504652; in the data active = activity change below about -30%
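Kinetic fluorescence of a calcium dye serves as the read-out. D1-expressing Hek293 Trex cells, induced overnight at 30 C, are exposed to compound for 180 s before an EC80 dopamine addition, then read 180 s further.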
D1 potentiator – enhances dopamine response at the human D1 receptor. potentiation, % at 10 µM. HEK293 TREx D1 cells, calcium flux, dopamine EC20 potentiation. hit rate 0.036% among 360,000. P21728; in the data active = potentiation above about 30%
D3 ag – activates the human D3 dopamine receptor; P35462; D3R DiscoveRx beta-arrestin cells, luminescence, 90 min; max activation, %; hit rate 0.58% among 410,000; AID 652048; in the data active = max activation above about 30%
Target sequence (P35462 whole entry, looked up): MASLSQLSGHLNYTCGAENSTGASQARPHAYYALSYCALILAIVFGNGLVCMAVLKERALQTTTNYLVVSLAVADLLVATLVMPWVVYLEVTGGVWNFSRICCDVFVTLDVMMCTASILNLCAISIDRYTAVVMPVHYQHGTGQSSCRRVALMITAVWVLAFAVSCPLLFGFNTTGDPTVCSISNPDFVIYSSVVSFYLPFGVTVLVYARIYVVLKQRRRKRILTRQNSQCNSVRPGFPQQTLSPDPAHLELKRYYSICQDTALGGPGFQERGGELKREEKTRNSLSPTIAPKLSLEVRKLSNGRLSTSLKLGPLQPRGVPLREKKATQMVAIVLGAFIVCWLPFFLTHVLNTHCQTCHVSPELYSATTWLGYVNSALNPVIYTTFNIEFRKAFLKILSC
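Cells at 1500/well, incubated overnight, then treated with pinned compounds (dopamine as control) for 90 min at 37 degrees C. DiscoveRx reagent added for 30 - 60 minutes at room temperature; luminescence read.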
D3 antag – blocks the human D3 dopamine receptor | P35462 | D3R cells, DiscoveRx beta-arrestin luminescence, antagonist mode; active compounds read low | max response, negative = inhibition, % | hit rate 2.5% among 360,000; in the data active = max response below about -50%; inconclusive = no clear call, values can overlap the other calls
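Cells plated overnight at 1500 cells/well, then exposed to library compounds with dopamine controls for 90 minutes at 37 degrees C. DiscoveRx reagent added for 30–60 minutes at room temperature; luminescence read, quantitative HTS format.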
D1 agonist – agonists of human D1 dopamine receptor; activation, % at 2 µM; HEK293 T-REx D1 cells, calcium flux, agonist mode; P21728; hit rate 1% among 360,000; in the data active = activation above about 30%
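Tetracycline-induced HEK293 TREx D1 cells, force-coupled to calcium signalling, were dye-loaded with a no-wash calcium kit. Compound was pin-added after a 10 s baseline. Fluorescence was read kinetically at 1 cycle/s for 180 s, with calcium rises flagged as agonism.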
Hits are given with their value; – = inactive; ? = inconclusive; · = no result given; ! = a repeat was not active. Hits are enriched below; roughly 6% of the tested compounds scored in any of these assays.

SMILES | D1 antagonist | D1 potentiator | D3 ag | D3 antag | D1 agonist
CC1(C)CC(=O)C2=C(C1)Nc1ccccc1N=C2 | – | – | · | · | 39
COCCn1nnnc1CN(CCc1ccccc1)Cc1cc2ccc(C)cc2[nH]c1=O | -38 | – | – | – | –
CCCN(C(=O)CCOc1ccc(C(C)(C)C)cc1)c1c(N)n(Cc2ccccc2)c(=O)[nH]c1=O | -49.9 | – | – | – | –
COP(=O)(OC)C(Nc1ccc([N+](=O)[O-])cc1)c1ccccc1 (centres undefined) | – | – | – | – | –
CCOc1ccc(-n2c(=O)c3c(C)c(C)sc3n(CC(=O)N3CCC(C)CC3)c2=O)cc1 | – | – | – | · | –
Cc1ccc([C@@H]2CC=C(C(=O)O)[C@H](c3ccc(F)cc3)N2S(=O)(=O)c2ccc(C)cc2)cc1 | – | – | – | -83 | –
COc1ccc(NCc2cc3cc4c(cc3n(CC(=O)Nc3ccc(C)cc3)c2=O)OCO4)cc1 | – | – | – | · | 57.4
CN(C)S(=O)(=O)c1cccc(CNCC2COc3ccccc3O2)c1 (centres undefined) | – | – | 31 | ? | –
CCCCCCc1cc2cc(-c3nnc(-c4cc(OC)c(OC)c(OC)c4)o3)c(=O)oc2cc1O | – | – | – | – | –
COc1cc(C)ccc1OCCOCCOc1ccc([N+](=O)[O-])cc1 | – | – | – | – | 31
O=C(Nc1ccc(Br)c2cccnc12)c1cccc2ccccc12 | – | – | – | · | –
COc1ccc(CN2CCN(Cc3ccccc3C(F)(F)F)CC2)c(OC)c1 | – | – | – | ? | –
O=C1CCC/C1=C/Nc1ccc(Cl)cc1 | – | – | – | – | –
O=[N+]([O-])c1ccc(CS(=O)(=O)N2CCN(c3ccccc3)CC2)cc1 | -30.2 | · | – | – | –
CCc1ccc(NS(=O)(=O)c2ccc(C)c(C(=O)N3CCOCC3)c2)cc1 | – | – | – | – | –
Cc1nnc(SCC(=O)c2c(N)n(Cc3ccccc3)c(=O)n(C)c2=O)n1C | – | – | – | – | –
COc1cccc(NC(=O)Cn2c(=O)c3cccn3c3ccc(F)cc32)c1 | – | – | – | · | –
CN(CC1CCOCC1)C(=O)CC1C(=O)NCCN1Cc1cccc(C(F)(F)F)c1 (centres undefined) | -76.7 | – | – | – | –
CCN(C(=O)CSc1nc(-c2ccc(C(C)C)cc2)no1)c1ccccc1 | – | – | – | · | –
COc1ccc(CN2C3CCCC2CC(NC(=O)Nc2ccccc2C)C3)cc1 (centres undefined) | – | – | – | -92 | –
COc1cc(/C=C2/NC(=O)N(Cc3ccccc3F)C2=O)cc(OC)c1O | -38 | – | – | – | –
Cc1ccc2c(c1)c(C1=c3ccccc3=NC1=O)c(O)n2C | – | – | – | -80 | –
Cc1ccc(NC(=O)C2CCCN(c3ncnc4onc(C)c34)C2)c(Cl)c1 (centres undefined) | -53.9 | – | – | · | –
CCCOc1ccc(NC(=O)CC2C(=O)N(c3ccc(F)cc3)C(=O)N2CC(C)C)cc1 (centres undefined) | – | – | 62 | · | –
CCCN1CCN(CCCNC(=O)c2cnn(-c3ccc(F)cc3)c2-n2cccc2)CC1 | – | – | – | · | –
SMILES | D1 antagonist | D1 potentiator | D3 ag | D3 antag | D1 agonist
CN1/C(=C\C=C(/C#N)C(=O)Nc2ccccc2F)C(C)(C)c2ccccc21 | – | – | – | – | 277
Cc1ccc(OCc2cc(C(=O)NCc3cn4ccccc4n3)no2)cc1C | – | – | – | – | –
COc1ccccc1N1CCN(C(=O)c2cc(CC(C)C)on2)CC1 | – | – | – | · | –
CC(=O)N1c2ccccc2C2(C)C(C1(C)C)C2(Cl)Cl (centres undefined) | – | – | – | – | 207
O=C(Nc1nc(-c2ccc(Cl)cc2)cs1)C1=COCCO1 | – | – | – | – | –
CCc1ccc(-n2c(SCC(=O)NC(C)CC)nc3n[nH]c(C)c3c2=N)cc1 (centres undefined) | – | – | – | · | –
CCCCn1nnnc1C(c1ccccc1)N1CCN(CCN2CCOCC2)CC1 (centres undefined) | · | · | – | – | ·
CC(=O)N1CCc2cc(S(=O)(=O)NC(Cc3ccccc3)C(=O)Nc3cc(C)ccn3)ccc21 (centres undefined) | – | – | – | -70.6 | –
Cc1c(OC(=O)CNC(=O)OC(C)(C)C)ccc2c3c(c(=O)oc12)CCC3 | -43 | – | – | – | –
COc1ccc(C(=O)c2ccc(Br)cc2)c2ccccc12 | -40 | – | – | – | –
COc1ccc(NCc2cc3cc4c(cc3n(CC(=O)Nc3ccc(C)cc3C)c2=O)OCO4)cc1 | – | – | – | · | –
O=C(Nc1nccs1)c1ccccc1N=Cc1ccccc1 | – | – | – | – | –
COC(=O)CNC(=O)CSc1nnc(-c2ccc(OC)cc2)n1CC(C)C | -34 | – | – | – | –
COC(=O)Cn1c(C)c(/C=C/c2cc[n+](C)cc2)c2ccccc21 | – | – | – | – | 57
C=CCN1C(=O)/C(=C/c2ccc(OC(C)=O)c(OCC)c2[N+](=O)[O-])SC1=S | -30.6 | – | – | – | –
O=C(Nc1nc2cc3c(cc2s1)OCCO3)C1=COCCO1 | – | – | – | – | –
Cc1cc(Cl)ccc1NS(=O)(=O)c1c(C(=O)N2CCCCCC2)c(C)n(C)c1C | – | – | – | · | –
CC(=O)N1CCC2(CC1)OC(=O)C(C)=C2C(=O)Nc1ccccc1C(F)(F)F | – | – | – | · | –
CCCCN=C(Nc1ccc(Cl)cc1)c1cccnc1 | – | – | – | -64 | –
COc1ccc(Nc2nc(N)nc(CSc3nc4ccccc4s3)n2)cc1 | – | – | – | · | –
Cc1ccc2c(c1)C1CN(C)CCC1N2C(=O)c1cccc(S(=O)(=O)N(C)C)c1 (centres undefined) | – | – | – | – | –
O=c1c2ccccc2c(-c2ccccc2)nn1-c1cc(Cl)ccc1[N+](=O)[O-] | – | – | – | – | –
COc1ccc(N2CCN(C(=O)NC3CC(=O)N(c4ccc(OC)cc4)C3)CC2)cc1 (centres undefined) | -45 | – | – | – | –
O=C(Nc1cccc(Cl)c1)c1cc(S(=O)(=O)N2CCCc3ccccc32)ccc1F | – | – | – | · | –
CCn1c(=O)[nH]c2ccccc2c1=O | – | – | – | -56.3 | –
SMILES | D1 antagonist | D1 potentiator | D3 ag | D3 antag | D1 agonist
CCN(CC)C(=O)Cn1c(=O)n(CCCCCC(=O)NCc2ccc(C)cc2)c(=O)c2sccc21 | – | – | – | · | –
Cc1cc(C)n(-c2ccc(C(=O)N3CCN(S(=O)(=O)c4ccc(Cl)cc4)CC3)cc2)n1 | – | · | – | – | –
Cc1nn(CCCC(=O)NCc2ccc(OC(C)C)cc2)c(=O)c2c1sc1ccccc12 | – | – | – | · | –
CCCS(=O)(=O)N1CCC(N2CCN(Cc3ccc(F)cc3)C(=O)C2=O)CC1 | – | – | – | · | –
CCCCc1c(CCC)c(=N)c2ccccc2n1C | – | – | – | -73 | –
CCOC(=O)c1cc2ccccc2n1C1CCN(CCc2ccccc2)CC1 | · | · | – | – | ·
Cc1ccc(/C=C/S(=O)(=O)NCC(=O)OCC(=O)Nc2ccc(C(N)=O)cc2)cc1 | – | – | – | – | –
CC(=O)Nc1cccc(C(=O)/C=C/c2ccc(N(C)C)cc2)c1 | – | – | – | – | 401
O=S(=O)(c1ccc2c(c1)OCCO2)N1CCN(S(=O)(=O)c2ccc3nc(Cl)c(Cl)nc3c2)CC1 | – | – | · | · | –
C=CCn1c(C)cc(C(=O)CSc2nc3ccccc3c(=O)[nH]2)c1C | – | – | – | -62 | –

Screening data as filed in PubChem BioAssay.
